Values joined by “and” are separate entries in the source; they are usually repeats but may differ in a detail not shown here. Identical values can stand only once. Counter-ions that a name gives are not always drawn. ± gives the standard deviation of the averaged measurements. In all, about 3,200 compounds were measured (“nuclei count (viability) relative to DMSO”: median about 99, lowest 2% from about 16 on). This is one part of a sample in which the lowest values are shown more often than they occur.

In the experiment the test system is U2OS. As to the kind of experiment: nuclei count (viability) relative to DMSO (% of DMSO); higher = more viable cells. The settings on record: 10 µM; 24 h. As to the method: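 Primary image-based screen in U2OS cells: compounds at 10 uM for 24 h, then a 1 h o-propargyl-puromycin (OPP) pulse, click labelling, and high-throughput microscopy. Mean cytoplasmic OPP intensity and nuclei count were normalised to DMSO wells within each plate (DMSO = 100) and averaged over triplicate plates.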
On to `C/C=C1\NC(=O)[C@H]2CSSCC/C=C/[C@H](CC(=O)N[C@H](C(C)C)C(=O)N2)OC(=O)[C@H](C(C)C)NC1=O` [Romidepsin (FK228 ,depsipeptide)], for which the nuclei count turned out to be 8.81.
For the molecule `CC#CCOC(=O)C1=CCCN(C)C1` [Arecaidine but-2-ynyl ester tosylate], the nuclei count turned out to be 101.
Then `CNC(=O)c1cc(Oc2ccc(NC(=O)Nc3cc(C(C)(C)C)nn3-c3ccc4ncccc4c3)c(F)c2)ccn1` [DCC-2036 (Rebastinib)], with 70.1; and `O=C(/C=C/c1ccc2ccccc2n1)c1ccncc1`, with 11.3.
The molecule `C=CC(=O)c1ccc2ccccc2c1` came in with a nuclei count of 105.
Then `NC(=O)c1ccncc1` [Isonicotinamide], with 99.6.
Molecule `COC(=O)C1=C(C)NC(C)=C(C(=O)OCCSc2ccccc2)C1C` (stereo not drawn) yielded a nuclei count of 97.8.
To `CCS(=O)(=O)N1CCC[C@@H]2CN3CCc4cc(OC)ccc4[C@@H]3C[C@@H]21` belongs 101.
Then `CC1=CC(=O)c2ccccc2C1=O` [Menadione], with 54.1.
Molecule `O=C1c2ccccc2C(=O)c2c1ccc(O)c2O` [Alizarin] yielded a nuclei count of 89.7.
In turn, `CC[C@H](C)[C@H](N)C1=N[C@H](C(=O)N[C@@H](CC(C)C)C(=O)N[C@H](CCC(=O)[O-])C(=O)N[C@H](C(=O)N[C@H]2CCCCNC(=O)[C@H](CC(N)=O)NC(=O)[C@@H](CC(=O)[O-])NC(=O)[C@H](Cc3cnc[nH]3)NC(=O)[C@@H](Cc3ccccc3)NC(=O)[C@H]([C@@H](C)CC)NC(=O)[C@@H](CCCN)NC2=O)[C@@H](C)CC)CS1.[Zn+2]` [Bacitracin zinc] showed a nuclei count of 109.
The molecule `CC(C)NCC(O)COc1ccc(COCCOC(C)C)cc1` (racemic) [(±)-Bisoprolol hemifumarate] had a nuclei count of 102.
Turning to `C[C@H](NC(=O)/C(C#N)=C/c1cccc(Br)n1)c1ccccc1`, the nuclei count amounted to 7.49 ± 1.2.
Take `N#C/C(=C\c1ccc(O)c(O)c1)C(=O)NCc1ccccc1`: the nuclei count is 102 and 98.5.
Then `N#C/C(=C\c1ccc(O)c(O)c1)C(=O)Nc1ccccc1`, with 83.4.
In turn, `CCC[C@H](NC(=O)/C(C#N)=C/c1cccc(Br)n1)c1ccccc1` yielded a nuclei count of 5.45.
`C[C@H](NC(=O)/C(C#N)=C/c1ccc(O)c(O)c1)c1ccccc1` [Tyrphostin B44, (+) enantiomer] yielded a nuclei count of 93.4.
Molecule `CC(C)c1cccc(=O)c(O)c1` [Hinokitiol] yielded a nuclei count of 87.3.
`CCC(C)[C@H](NS(=O)(=O)c1cccc2ccccc12)C(=O)N[C@H](C=O)Cc1c[nH]c2ccccc12` (stereo partly drawn) displayed a nuclei count of 90.3.
Then `CNC(=O)CN(CCN(CCN(CC(=O)O)CC(=O)NC)CC(=O)O)CC(=O)O.O.[Gd]` [Gadodiamide (Omniscan)], with 101; and `Cc1ccccc1C(=O)Nc1ccc(C(=O)N2CCCC(N(C)C)c3ccccc32)cc1` (stereo not drawn) [Mozavaptan], with 41.2.
To `N[C@@H](CS(=O)O)C(=O)O` [L-Cysteinesulfinic acid] belongs 102; to `CC1=NN(c2ccc(C)c(C)c2)C(=O)/C1=N\Nc1cccc(-c2cccc(C(=O)O)c2)c1O`, 98.3; to `CCC(=O)Nc1cccc(Oc2nc(Nc3ccc(N4CCN(C)CC4)cc3OC)ncc2Cl)c1`, 94.6.
Then `C=CC(=O)Nc1ccc2ncnc(Nc3cccc(Br)c3)c2c1`, with 79.2 ± 4.8.
For the molecule `C=CC(=O)Nc1cccc(Nc2nc(Nc3ccc(Oc4ccnc(C(=O)NC)c4)cc3)ncc2F)c1`, the nuclei count was determined as 63.4.
`C=CC(=O)Nc1cccc(Oc2nc(Nc3ccc(N4CCN(C)CC4)cc3)ncc2Cl)c1`: the nuclei count amounted to 6.24.
Then `C=CC(=O)Nc1cccc(Oc2nc(Nc3ccc(N4CCN(C)CC4)cc3OC)ncc2Cl)c1`, with 107; and `C=CC(=O)Nc1cccc(Sc2nc(Nc3ccc(N4CCN(C)CC4)cc3)ncc2Cl)c1`, with 13.6.
To `NC1CCN(c2cccc(Cl)n2)CC1` belongs 103; to `COC(=O)C1=C(C)NC(C)=C(C(=O)NCCCN2CCC(c3ccccc3)(c3ccccc3)CC2)C1c1ccc([N+](=O)[O-])cc1` (stereo not drawn), 55.1; to `O=C(O)CCc1ccc(NCc2cccc(Oc3ccccc3)c2)cc1`, 90.2.
Then `COC(C)(C)CCCC(C)C/C=C/C(C)=C/C(=O)O` (stereo not drawn) [Methoprene acid], with 105; and `COc1ccc(CN2C(=O)C(=O)c3cc(OC(F)(F)F)ccc32)cc1`, with 17.3; and `O=C1Nc2ccc([N+](=O)[O-])cc2C1=O` [5-Nitroisatin], with 99.
With `CS(=O)(=O)Nc1ccc([N+](=O)[O-])cc1Oc1ccccc1` [Nimesulide], the nuclei count came out at 103 ± 6.9.
Then `O=[N+]([O-])c1ccc2c(c1)S(=O)(=O)C=C2` [Stattic], with 14.1; and `CCCC[P+](CCCC)(CCCC)Cc1ccc(NC(=O)C(Cc2ccc3ccccc3c2)NC(=NC2CCCCC2)NC2CCCCC2)cc1` (stereo not drawn), with 94.1; and `CC(C)C[C@H](NC(=O)[C@@H](O)[C@H](N)Cc1ccccc1)C(=O)O` [Bestatin], with 94.4.
In turn, `CC(C)C[C@H](NC(=O)[C@H](Cc1ccccc1)NC(=O)c1cnccn1)B(O)O` [Bortezomib (Velcade)] returned a nuclei count of 7.65.
On to `Nc1nc(NCCc2ccc(O)cc2)nc2nc(-c3ccco3)nn12`, for which the nuclei count is 114.
On to `CCCOc1ccn2c(C(C)=O)cc(-c3ccccc3S(C)(=O)=O)c2c1`, for which the nuclei count came to 96.4.
To `Cc1cc(=O)n(C)c2cc(N3C(=O)CC[C@H](NS(=O)(=O)CC(C)C)[C@H]3c3ccc(Cl)cc3)ccc12` belongs 104; to `COCCCN1CCC(NC(=O)c2cc(Cl)c(N)c3c2OCC3)CC1` [Prucalopride], 103; to `O=C1NCCN1c1ncc([N+](=O)[O-])s1` [Niridazole], 90.4.
For the molecule `O=c1[nH]nc(Sc2ncc([N+](=O)[O-])s2)n1-c1ccc2c(c1)OCCO2`, the nuclei count is 6.42 ± 2.8.
To `O=c1nc2ccccc2c2n1CC(CN1CCN(c3ccccc3)CC1)N2` (stereo not drawn) belongs 100; to `COc1cc2c(cc1OC)CN(CCc1ccc(NC(=O)c3cc(OC)c(OC)cc3NC(=O)c3cnc4ccccc4c3)cc1)CC2` [Tariquidar], 96.8; to `CCCCC/C=C/C=C1/C(=O)C=C[C@@H]1C/C=C\CCCC(=O)O` [15-Deoxy-D12,14-prostaglandin J2], 85.6.
As for `O=C(Nc1ccccc1-c1cn2c(CN3CCNCC3)csc2n1)c1cnc2ccccc2n1`, the nuclei count was determined as 12.2.
Regarding `O=[N+]([O-])c1cccc2c(Br)[nH]nc12` [3-Bromo-7-nitroindazole], the nuclei count amounted to 102.
Then `CCC(=O)OCN1C(=O)C=CC1=O`, with 109; and `CN(CCOc1ccc(-c2ccc3c(c2)OCO3)cc1C(C)(C)C)CC(=O)O`, with 98.

Source of the values: the supplement of paper PMC8183993.
